# Sampled rows, rich in hits. Any-hit rate of the full collection: about 1.2%.
# TrxR1 substrate = is turned over as a substrate by rat TrxR1 | O89049 | purified TrxR1 substrate turnover, NADPH consumption readout | Potency, µM (top dose mostly 114 µM), for the others: at the highest dose activity change, negative = substrate turnover | hit rate 0.01% among 390,000 | AID 588456; further: potency means the concentration at half of the fitted maximal effect; nearly all actives have a fitted effect of over 50% in size
#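 Rat TrxR1, dispensed at 90 nM, was prereduced with 400 uM NADPH (final) for 5 min at ~22 deg C, then incubated with compound 15 min before 400 uM selenite. A first-read NADPH fluorescence drop versus no-compound background flagged substrates.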
# rTrxR1 inhibitor = inhibitors of rat thioredoxin reductase 1. recombinant rTrxR1, NADPH fluorescence consumption, selenite substrate. Potency, µM (titrated, usually from 114 µM), inactives show top-dose activity change, negative = inhibition, usual class: inhibitors. hit rate 1% among 390,000. AID 588453; further: potency means the concentration at half of the fitted maximal effect; nearly all actives have a fitted effect of over 65% in size
#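 Rat TrxR1 (90 nM in the dispensed reagent) was pre-reduced with 400 uM NADPH for 5 min at room temperature, then incubated with compound for 15 min. After 400 uM selenite was added, NADPH fluorescence (Ex 340/Em 450 nm) was followed for 8 min.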
# GALK inhibitor = galactokinase (human) inhibition | hit rate 0.007% among 270,000 | Purified GALK, Kinase-Glo residual ATP luminescence | P51570 | Potency, µM (series often up to 57.5 µM), without a hit: at the highest dose activity change, negative = inhibition, most hits filed as inhibitors | AID 1868; further: potency means the concentration at half of the fitted maximal effect
#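 Galactose (100 uM) and ATP (35 uM) were turned over by 5 nM GALK for 1 h at RT. Kinase-Glo Plus then converted the remaining ATP into a luminescent signal.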
# PI4K2A inh = blocks human PI4K2A kinase activity; activity change, negative = inhibition, % at 76.9 µM; AID 1346378; Q9BTU6; hit rate 0.13% among 420,000; purified PI4K2A, ADP-Glo luminescence, 1 h; hits give low values; in the data active means activity change below about -50%; inconclusive means mostly about -30% to -49%;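 further: -100% = wells without enzyme as full effect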
#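 PI4K2A activity was measured by ADP-Glo luminescence: enzyme (4 ug/mL stock) and phosphatidylinositol (1.2 mM stock) in Tris pH 7.5/MgCl2/EGTA/Triton X-100 buffer were reacted with ATP (300 microM stock) for one hour at ambient temperature.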
# PKM2 act = increases activity of human pyruvate kinase M2; purified PKM2, Kinase-Glo ATP luminescence, activation; response scale: 0% is enzyme alone, no compound; hit rate 0.34% among 260,000; P14618; Potency, µM (doses to about 57.5 µM), inactives show at the highest dose activation, most hits filed as activators; AID 1631; further: potency means the concentration at half of the fitted maximal effect; nearly all actives have a fitted effect of over 55% in size
# Target sequence (P14618 whole entry, looked up): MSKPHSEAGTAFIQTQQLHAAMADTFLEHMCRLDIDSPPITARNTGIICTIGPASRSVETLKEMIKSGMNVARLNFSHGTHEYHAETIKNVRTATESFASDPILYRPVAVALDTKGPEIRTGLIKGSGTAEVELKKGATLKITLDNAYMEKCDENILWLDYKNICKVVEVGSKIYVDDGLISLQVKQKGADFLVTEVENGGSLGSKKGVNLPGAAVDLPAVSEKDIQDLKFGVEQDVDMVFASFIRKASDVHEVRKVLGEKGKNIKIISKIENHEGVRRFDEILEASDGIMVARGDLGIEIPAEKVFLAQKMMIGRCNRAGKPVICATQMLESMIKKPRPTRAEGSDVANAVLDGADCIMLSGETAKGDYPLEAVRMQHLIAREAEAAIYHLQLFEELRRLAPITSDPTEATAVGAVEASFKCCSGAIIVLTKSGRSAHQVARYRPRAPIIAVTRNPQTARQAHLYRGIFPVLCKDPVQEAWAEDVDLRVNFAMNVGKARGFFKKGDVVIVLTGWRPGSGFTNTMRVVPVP
#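 Purified hPK-M2 (>95% pure) converted ADP (0.1 mM final) to ATP with 0.5 mM PEP in 50 mM imidazole pH7.2, KCl, MgCl2, Tween 20, BSA; 1 h at room temperature. ATP detected by Kinase-Glo luminescence.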
# Active calls of the source: *; i = inactive; ? = inconclusive; · = no result given; [ ] = another dose, or the depositor's remark. Unless noted, the call rests on the fitted dose curve; in most records, active means well fitted curve in the direction sought with a large enough effect; inconclusive means small, poorly fitted or top-dose-only effect, or another doubt; inactive means no such curve, though single readings can be large; an effect the other way counts as inactive or inconclusive. Unless noted, on the % scale 0 is the no-effect control and ±100 the full control effect.
SMILES,TrxR1 substrate,rTrxR1 inhibitor,GALK inhibitor,PI4K2A inh,PKM2 act
O=C(OCc1ccc2c(c1)OCO2)c1ccc(S(=O)(=O)N2CCCC2)cc1,-9.4%,-7.0%,0.3%,-4.6,8.91µM*
CCCc1cc(CN2CCOCC2)c(O)c(CN2CCOCC2)c1O,2.4%[11.4 µM],1.58µM*,·,6.8,·
CC(=O)ON1C(C)(C)Cc2noc(N)c2C1(C)C,-0.7%,6.6%,-1.3%,-18.0,1.1%
Cc1ccc(Sc2ccc(N3CCC(C(=O)Nc4ccc(C)c(F)c4)CC3)nn2)cc1,5.9%,11.9%,·,1.9,·
COc1ccc(C2C(C#N)=C(N)Oc3cc(O)ccc32)cc1OC (stereo unspecified),5.8%[57.1 µM],6.6%[57.1 µM],-1.9%,-2.8,9.5%
COc1cccc(NC(=O)CSc2ccc3nnc(-c4ccncc4)n3n2)c1,7.8%,19.5%,3.2%,-2.0,1.78µM*
COc1ccc(CN2CCNC(=O)C2CC(=O)NCc2cc(C)n(C)n2)c(F)c1 (stereo unspecified),0.8%,39.8µM*,0.3%,6.1,2.5%
Cc1ccc(-c2nc3ccc(Cl)cn3c2Nc2ccccc2)o1,5.7%,?,·,·,·
O=C(Nc1ccccc1)Nc1nc2ncccn2c1-c1ccc(F)cc1,·,·,·,-3.5,·
CC(=O)OCCCNc1cc(Sc2ccc(Cl)cc2)c2nonc2c1[N+](=O)[O-],-14.3%,3.16µM*,-1.9%,-3.7,10.0%
COc1ccccc1CNC(=O)N1CCN(S(=O)(=O)c2ccc(Cl)cc2)CC1,1.1%,8.9%,0.8%,0.3,20.4%
CCc1c(C)sc2c1CCN(C(=O)Nc1ccc(F)c(Cl)c1)C2c1ccc(F)cc1 (stereo unspecified),-4.3%[57.1 µM],15.2%[57.1 µM],·,3.5,·
CN(C)CCCN(C(=O)CCc1ccccc1)c1nc2c(F)cccc2s1,-1.2%,1.2%,-2.4%,-6.4,4.2%
Cc1c(F)cccc1NC(=O)C1CCCN1S(=O)(=O)c1ccc(F)cc1 (stereo unspecified),-6.0%,6.0%,·,1.6,·
Cc1ccc(Nc2c(-c3ccc(C)o3)nc3ccccn23)cc1,113.8%,?,·,·,·
NC(=O)CSc1oc(-c2ccco2)nc1S(=O)(=O)c1ccccc1,3.7%,39.8µM*,2.8%,-3.5,9.0%
CCNc1nc(OC)nc(Oc2ccc(C(=O)OC)cc2)n1,-2.3%,-4.4%,2.6%,5.4,2.5%
O=C1c2ccccc2C(=O)N1CCCCN(C(=O)c1ccco1)c1ccc(Cl)cc1,-0.4%,-1.0%,2.9%,5.3,-4.7%
N#Cc1c(NC(=O)/C=C/c2ccco2)sc2c1CCCC2,-7.1%,39.8µM*,0.5%,-6.0,23.7%
O=C(Cc1cccs1)N/N=C/C=C/c1ccco1,-14.4%,44.7µM*,·,-14.6,10.9%
N#CC1=C(N)Oc2c(ccc3cccnc23)C1c1cccnc1 (stereo unspecified),20.8%,50.1µM*,-0.1%,0.9,-0.5%
COc1cc(OC)c(C(=O)CCC(=O)O)cc1OC,-12.1%,-9.0%,0.9%,2.4,-5.8%
O=C(OCc1ccco1)c1ccc(S(=O)(=O)N2CCCCC2)cc1,2.3%[57.1 µM],17.8µM*,-1.4%,-22.0,26.7%
CCOC(=O)CSc1nnc(C)c(=O)[nH]1,-1.5%,-13.0%,0.0%,0.7,-1.5%
CC1(C)CC2(CC(c3ccccc3F)c3ccc(O)c(O)c3O2)NC(=S)N1 (stereo unspecified),9.8%[57.1 µM],2.82µM*,5.8%,4.6,2.82µM*
SMILES,TrxR1 substrate,rTrxR1 inhibitor,GALK inhibitor,PI4K2A inh,PKM2 act
O=C(COc1cccnc1[N+](=O)[O-])Nc1c(Cl)cccc1Cl,-1.0%[2.29 µM],2.8%[2.29 µM],·,-0.2,·
COC(=O)CNC(=O)[C@H](Cc1ccccc1)NC1(C(=O)NCCc2c[nH]c3ccccc23)CCCCC1,·,·,·,-3.6,·
Cc1ccc(-c2nc3cnccn3c2Nc2ccc3c(c2)OCO3)o1,6.5%[57.1 µM],-46.1%,0.6%,-7.8,10µM*
COc1ccc(-c2csc(-c3ccc(O)cc3)n2)cc1,2.4%,56.2µM*,-0.5%,1.9,13.4%
Cc1ccc(CN(C)C(=O)c2cccc(S(=O)(=O)N3CCc4ccccc4C3)c2)o1,2.5%,39.8µM*,·,1.4,·
CCOC(=O)N1CCN(c2cc(NCCO)c([N+](=O)[O-])c3nonc23)CC1,1.5%[57.1 µM],8.3%[57.1 µM],-1.2%,-4.0,-2.0%
Cc1ccc(NC(=O)c2noc3c2CCC3)cc1C,13.0%,50.1µM*,0.6%,-0.1,0.7%
CCc1cccc(NS(=O)(=O)c2ccc3c(c2)CCC(=O)N3)c1,-0.9%,-1.0%,10.2%,0.5,2.82µM*
COC(=O)c1c(S(C)(=O)=O)nc(-c2ccccc2)[nH]c1=O,-0.6%,39.8µM*,-2.0%,-9.7,7.8%
O=C(NCC1CC1)c1ccc2nc(-c3ccoc3)c(-c3ccoc3)nc2c1,7.4%[0.0914 µM],0.0%,·,·,·
CCc1cccc(NS(=O)(=O)c2ccc3c(c2)NC(=O)CC(=O)N3)c1,3.8%,27.1%,0.2%,-4.2,9.2%
OC[C@H]1OC(O)[C@H](O)[C@@H](O)[C@H]1O (stereo partly specified),6.8%,18.4%,·,-0.2,·
O=C1N/C(=C\c2ccc(O)cc2)C(=O)c2ccccc21,3.9%,?,0.3%,-50.2*,3.7%
CCCCCCCCN1C(=O)[C@@H](CC(=O)N2CCCCC2)C[C@@]2(C(=O)OC)C1=C[C@H](C(C)C)O[C@@H]2C1CC1,·,·,·,-4.7,·
Cc1cccc(NC(=O)c2ccc(N(Cc3ccccc3)S(C)(=O)=O)cc2)c1,-10.1%,-6.2%,·,-0.1,·
CN1C(=O)Cc2cc(S(=O)(=O)NCc3c(F)cccc3Cl)ccc21,6.2%,24.0%,-0.1%,2.9,14.1µM*
CCOC(=O)c1c(NC(=O)CSc2cn(CCNC(=O)c3ccccc3OC)c3ccccc23)sc2c1CCCC2,5.8%[11.4 µM],6.7%,·,-0.3,·
Cc1cc(C(=O)CSc2nc3ccc(Cl)cc3[nH]2)c(C)n1C,4.9%,-15.7%,0.1%,0.9,15.8µM*
O=S(=O)(NCC1CCN(S(=O)(=O)c2ccccc2)CC1)c1ccccc1,-0.8%,9.3%,-0.1%,-2.5,2.82µM*
Cc1ccccc1CN1CCNC(=O)C1CC(=O)O (stereo unspecified),5.5%,70.8µM*,1.2%,-4.2,7.8%
C#CCNC(=O)C[C@H]1C[C@@]2(C(=O)OC)C(=C[C@H](COCc3ccccc3)O[C@@H]2C)N(Cc2ccc(Cl)cc2Cl)C1=O,·,·,·,-0.5,·
COc1ccc(CNC(=O)CN(C)c2nn3c(=O)cc(C)nc3s2)cc1,1.2%,13.3%,·,3.7,·
C#CCSc1nccc(-c2nn(-c3ccc(C)cc3)ccc2=O)n1,20.4%,79.4µM*,-3.3%,-22.6,-8.7%
O=c1oc2c(CN3CCN(CCO)CC3)c(O)ccc2cc1-c1ccccn1,i,44.7µM*,0.2%,-2.8,-3.9%
O=C(c1ccccc1)n1c(=O)cc[nH]c1=O,13.2%[57.1 µM],32.2%[57.1 µM],·,0.6,·
COc1ccc(CCNC(=O)CSc2ccc3ccccc3c2)cc1OC,-4.0%,-6.5%,0.4%,-9.4,0.0%
